In the library only some 7.3% were active in any assay of this set; here they are far more common.
ELG1 genotox: induces genotoxicity in HEK293T cells with luciferase-tagged ELG1 | Potency, µM (doses to about 46 µM), for inactives: top-dose activity change, positive = activation, usual class: activators | 1.3% of 330,000 active | AID 504466 | HEK293T ELG1-luciferase reporter, luminescence, 16 h; note: % of control where 0% means no effect; nearly all actives have a fitted effect of over 60% in size
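ELG1-luciferase HEK293T cells, 2,000/well; compound pinned in; 16 hr, 37 °C, 5% CO2; ONE-Glo, 30 min RT; luminescence on CCD imager.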
NPC1 promoter act: activates the NPC1 promoter; Potency, µM (doses to about 9.22 µM), for the others: at the top dose activation, usual class: activators; Huh7 NPC1 promoter luciferase reporter, 24 h; 2.4% of 320,000 active; note: % of control where 0% means no effect; nearly all actives have a fitted effect of over 60% in size
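Luciferase expression driven by the NPC1 promoter was measured in stably transfected Huh7 cells after a 24 h compound incubation, using a luciferase reagent and a luminescence read.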
SMN2 splice enh: increases expression of the SMN2 splice variant | HEK293 SMN2-luciferase splicing reporter, luminescence, 30-36 h | Potency, µM (titrated, usually from 46.1 µM), without a hit: at the top dose activity change, positive = activation, most hits filed as activators | 2.8% of 210,000 active; note: % of control where 0% means no effect; nearly all actives have a fitted effect of over 55% in size
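qHTS luciferase splicing reporter: luminescence rises when SMN2 exon 7 is included in transfected HEK293 cells. Compound exposure lasted 30-36 h at 37C, with 4.5 mM final sodium butyrate as control, followed by a ONE-Glo read.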
p53 reactivation: mutant p53 re-activation in reporter cells | H1299 p53-A138V BP100-luciferase reporter, luminescence, 24 h | Potency, µM (top dose mostly 92.2 µM), inactives show at the highest dose activity change, positive = activation, most hits filed as activators | 0.063% of 320,000 active | AID 504706; note: % of control where 0% means no effect; nearly all actives have a fitted effect of over 45% in size
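H1299 (p53-null), stable ts p53-A138V + BP100-Luc; 1000 cells/well, Opti-MEM/10% FBS; cpd 4 pt, 1:5; 24 h, 37 deg C, 5% CO2; detection reagent 10 min RT; luminescence.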
FLuc modulator: firefly luciferase modulation, counter-screen for miR-21 project; P08659; purified FLuc, Km substrates, luminescence inhibition; Potency, µM (top dose mostly 57.5 µM), inactives show top-dose activity change, negative = inhibition, actives largely listed as inhibitors; 6.9% of 360,000 active;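 note: plate controls were vehicle for no effect and reference inhibitor for full effect; nearly all actives have a fitted effect of over 55% in size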
Target sequence (P08659 whole entry, looked up): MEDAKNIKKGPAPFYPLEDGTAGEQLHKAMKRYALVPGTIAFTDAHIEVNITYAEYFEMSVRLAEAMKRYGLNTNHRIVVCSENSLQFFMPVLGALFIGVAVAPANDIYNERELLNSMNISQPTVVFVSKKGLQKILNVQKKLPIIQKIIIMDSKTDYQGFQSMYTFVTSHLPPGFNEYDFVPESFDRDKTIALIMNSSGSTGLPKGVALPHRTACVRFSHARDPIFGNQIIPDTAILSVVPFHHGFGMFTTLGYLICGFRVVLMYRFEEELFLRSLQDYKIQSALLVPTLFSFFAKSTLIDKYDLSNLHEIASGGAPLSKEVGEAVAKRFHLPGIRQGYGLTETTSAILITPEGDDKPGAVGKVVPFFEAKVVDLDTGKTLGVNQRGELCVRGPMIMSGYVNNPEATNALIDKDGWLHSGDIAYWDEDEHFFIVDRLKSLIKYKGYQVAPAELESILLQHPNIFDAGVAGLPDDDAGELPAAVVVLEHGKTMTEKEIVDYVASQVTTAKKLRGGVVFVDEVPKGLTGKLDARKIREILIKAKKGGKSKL
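Biochemical qHTS of compounds, final roughly 60 µM downward over six points, against 10 nM purified firefly luciferase using Km concentrations of substrates (10 uM D-luciferin, 10 uM ATP) in Tris acetate pH 7.5 buffer; luminescence output.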
Rab9 prom act: activators of Rab9 promoter. Potency, µM (doses to about 9.22 µM), for the others: top-dose activation, negative = inhibition, usual class: activators. 2.8% of 320,000 active. Huh7 Rab9 promoter-luciferase reporter, luminescence, 24 h. AID 485297; note: % of control where 0% means no effect; nearly all actives have a fitted effect of over 60% in size
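Huh7 cells stably carrying a Rab9 promoter-luciferase reporter, 1500 cells per well in OP-MEM I with 10% FBS, treated with compound 24 hours at 37C. Luciferase activity read by luminescence after 10 minutes with Amplite reagent.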
* hit, by the source's call; ? = inconclusive; . = no result shown; [ ] = dose if it differs, or a comment. Calls come from the whole dose curve; as a rule, active = well fitted curve in the direction sought with a large enough effect; inconclusive = small, poorly fitted or top-dose-only effect, or another doubt; inactive = no such curve, though single readings can be large; an effect the other way counts as inactive or inconclusive. Potency is the fitted concentration of half-maximal effect.

SMILES	ELG1 genotox	NPC1 promoter act	SMN2 splice enh	p53 reactivation	FLuc modulator	Rab9 prom act
CC(=O)N1CCc2cc(S(=O)(=O)NC(Cc3ccccc3)C(=O)NCc3ccccc3Cl)ccc21 (configuration not stated)	.	.	-0.6%	.	-2.8%	.
O=C(NCCc1cn2ccsc2n1)C1CCCCC1	-0.1%	-3.0%	-14.4%	7.5%	3.2%	-3.0%
COn1c(-c2ccc(Cl)cc2)nc2ncccc21	?	?	.	13.4%	21.3µM*	?
CC(=O)c1ccc(NC(=S)NCCc2cccc(Cl)c2)cc1	?	?	12.6µM*	2.4%	-22.2%	2.82µM*
COc1cccc(NC(=O)c2oc3ccccc3c2NC(=O)c2ccc(C(F)(F)F)cc2)c1	.	.	-4.5%	.	-18.6%	.
Cc1nn(C(C)C(=O)NC2CCCCC2)c(=O)c2c1sc1ccccc12 (configuration not stated)	.	.	.	.	9.53µM*	.
Cc1ccc(CNC(=O)C2CCCN(S(=O)(=O)c3cccc4nsnc34)C2)cc1 (configuration not stated)	.	.	9.3%	.	-0.3%	.
CCOC(=O)c1sc(NC(=O)Nc2ccccc2)cc1C	?	1.26µM*	3.16µM*	?	0.477µM*	0.708µM*
COc1ccccc1Nc1nnc(SCC(=O)NC2CCCC2)s1	-3.4%	-0.6%	.	-2.8%	-16.6%	-5.3%
CCC(CC)c1nnc(NC(=O)c2ccco2)s1	10.8%	-4.2%	.	7.4%	-27.0%	3.5%
C=C1CCC2C(CC2(C)C)C(=C)CC/C1=N/O (configuration not stated)	.	.	8.4%	.	.	.
CCC1(c2ccc(F)cc2)NC(=O)N(CC(=O)Nc2ccc3c(c2)OCCO3)C1=O (configuration not stated)	0.1%	.	.	0.0%	.	.
CC(=O)Nc1ccc(S(=O)(=O)N/N=C/c2ccc(C)s2)cc1	?	16.9%	?	23.8%	10.7µM*	?
C(=N\Nc1nc2ccccc2[nH]1)/c1ccccn1	-24.1%	?	.	?	0.338µM*	?
Cc1ccc(N2C(=O)CCSC23C(=O)N(Cc2ccccc2)c2ccccc23)cc1 (configuration not stated)	.	.	.	.	-11.5%	.
CCCCc1c(O)nc2sc3cc(OC)ccc3n2c1=O	?	16.6%	29.0%	19.7%	10.7µM*	22.2%
CCC(=O)Nc1ccc2c(c1)nc(CCNC(=O)c1ccco1)n2C	1.3%	1.3%	.	-3.0%	-0.9%	-4.9%
COc1ccc2c(c1)OCc1c-2oc2cc(OC)ccc12	.	.	12.6µM*	.	.	.
Cc1ccc(-c2nn(CC(=O)NC3CCCC3)c3c2cnc2ccc(F)cc23)cc1C	.	.	.	.	-0.1%	.
Cc1ccc(C)c(N2CCN(C(=O)C3CCCN(S(=O)(=O)c4ccc5c(c4)oc(=O)n5C)C3)CC2)c1 (configuration not stated)	.	.	-71.5%	.	-1.3%	.
COc1ccc(C(C)C)cc1S(=O)(=O)n1cnc(C)c1	-3.1%	0.5%	23.8%	-1.4%	3.3%	1.3%
Nc1nc(-c2ccccc2)nc2sc3c(c12)CCCC3	4.11µM*	2.24µM*	3.16µM*	?	0.269µM*	1.78µM*
O=C(Nc1cccc(C(F)(F)F)c1)c1c(O)c2ccccc2[nH]c1=O	-1.1%	0.3%	.	?	-9.6%	7.4%
CCc1ccc2oc(-c3ccc(C)c(NC(=O)c4cc([N+](=O)[O-])ccc4N4CCOCC4)c3)nc2c1	.	.	16.0%	.	1.69µM*	.
COc1cc2c(cc1OC)-c1cc(Nc3ccc(N(C)C)cc3)nc(=O)n1CC2	?	-3.1%	.	-5.6%	12µM*	-5.5%
SMILES	ELG1 genotox	NPC1 promoter act	SMN2 splice enh	p53 reactivation	FLuc modulator	Rab9 prom act
Cc1cccc2c1-c1sc(C(=O)N3CCN(c4ccc(F)cc4)CC3)cc1CO2	.	.	10.6%	.	6.0%	.
O=C(NCc1nnc(SCC(=O)N2CCCCCC2)o1)c1ccccc1F	3.6%	-2.4%	.	-8.7%	1.8%	-4.0%
Nn1c(SCc2ccccc2F)nnc1-c1ccccn1	18.3µM*	3.98µM*	.	9.4%	15.1µM*	1.41µM*
Cc1ccc(CN2CCCn3nc(C(=O)NCCc4cccc(C)c4)cc3C2=O)cc1	.	.	.	.	-5.8%	.
COc1ccc(-c2cnnn2-c2ccc(NC(=O)c3c(F)cccc3F)cc2)cc1	.	.	.	.	-12.7%	.
O=C(Nc1cccc(Cl)c1)Nc1ccc2nccnc2c1	-1.8%	2.82µM*	.	?	19µM*	2.24µM*
O=C(CC(Nc1ccccc1Cl)C(=O)OCC(=O)c1cccs1)c1ccccc1 (configuration not stated)	?	5.3%	-7.9%	?	-18.4%	15.1%
O=C1c2ccccc2-c2nnc(-c3ccc(F)cc3)cc21	?	?	2.51µM*	14.8%	0.426µM*	0.316µM*
O=C(NCCCN1CCN(c2ccccc2)CC1)c1ccc2nc(CCc3ccccc3)oc2c1	.	.	.	.	0.0%	.
Cc1cccc(N2CCN(C(=O)c3cc4ccc5cccnc5c4[nH]3)CC2C)c1 (configuration not stated)	.	.	.	.	-12.2%	.
CCC(C(=O)Nc1cccc(Cl)c1C)n1nc(C)c2sc3ccccc3c2c1=O (configuration not stated)	.	.	.	.	10.7µM*	.
Cc1cc(NC(=O)c2cccs2)cc(-c2nc3cc(Cl)ccc3o2)c1O	.	.	-4.8%	.	-4.7%	.
COc1ccc(CC[N@+]2(C)COc3cc4oc(=O)cc(C)c4cc3C2)cc1OC	.	.	-5.7%[9.22 µM]	.	.	.
COc1ccc(CNC(=O)Nc2ccccc2)cc1	?	?	.	13.5%	19µM*	3.55µM*
Cc1ccc(O)c(NC(=O)c2cc(-c3cccs3)on2)c1	18.3µM*	18.2%	.	?	2.13µM*	-0.9%
Cc1cc(Cl)ccc1NC(=O)CN1C(=O)CSc2ccc(S(=O)(=O)N(C)C)cc21	.	.	.	.	2.6%	.
CCOc1ccc2c(c1)S/C(=C\c1cccs1)C(=O)N2	?	?	.	?	9.53µM*	?
Cc1ccc(CSc2cn(CC(=O)N3CCCC3)c3ccccc23)cc1	.	.	.	.	15.1µM*	.
